# In PubChem BioAssay (NCI):
# This is part of a sample that, as a whole, favours compounds with a hit. Of some 79,000 tested, about 15% had one in any assay. Calls of active or inactive are those of the source. Rule as the data show it: active = growth inhibition above about 70%; inactive = the rest.
# Assay: NCI Yeast Anticancer Drug Screen. Data for the cln2 rad14 strain (AID 165);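 also: 0% = growth equal to vehicle treated cultures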
# Conditions: S. cerevisiae cln2 rad14 strain, at 50.0 µM, hits give high values
# How it was run: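 Growth of compound-exposed yeast (cln2 rad14 genotype) measured and expressed as inhibition relative to vehicle.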
row,Structure (SMILES),growth inhibition
1,CCCN(C)C(C)(C)C(=O)c1ccccc1,-10.2% (inactive)
2,Cc1ccc(S(=O)(=O)OC2CN3CCC2CC3)cc1 (stereo not drawn),26.8% (inactive)
3,O=C(Nc1ccccc1F)C(Cl)(Cl)Cl,-5% (inactive)
4,NC1CC(O)C(O)CC1c1ccc2c(c1)OCO2 (stereo not drawn),-13.9% (inactive)
5,COc1ccc2c(c1)[C@@]13CCCC[C@H]1[C@@H](C2)N(C)CC3=O,9.65% (inactive)
6,COC1OCC(N=[N+]=[N-])C(OC)C1O (stereo not drawn),-19.2% (inactive)
7,CC1OC(O[C@@H]2C=C3CC[C@@H]4[C@H](CC[C@]5(C)[C@@H](c6ccc(=O)oc6)CC[C@]45O)[C@@]3(C)CC2)C(O)C(OC2OC(CO)C(O)C(O)C2O)C1O (stereo partly drawn),10.8% (inactive)
8,CC1(C)OC2OCCC(N=[N+]=[N-])C2O1 (stereo not drawn),-29.8% (inactive)
9,CC(C)=CCC/C(C)=N\N=C(N)N,-20.5% (inactive)
10,C[C@]12CC[C@@H]3C4=CC(=O)CC[C@@H]4CC[C@H]3[C@@H]1CC[C@@H]2O,-8.45% (inactive)
11,CN1CCc2cc3c(cc2[C@H]1[C@@H]1OC(=O)c2c1ccc1c2OCO1)OCO3,-0.25% (inactive)
12,COc1cc(C=C2C(=O)NC(=S)NC2=O)cc(OC)c1OC,18.6% (inactive)
13,Nc1nc(N)c2[nH]c(N)nc2n1,-14.4% (inactive)
14,C[C@]12CC[C@@H](O)C[C@H]1[C@@H](O)C[C@@H]1[C@@H]2CC[C@]2(C)C(=O)CC[C@@H]12,-17.1% (inactive)
15,C=[CH][Sn]([CH]=C)([c]1ccccc1)[c]1ccccc1,-0.65% (inactive)
16,CNC(=O)c1[nH]cnc1/N=N/N(C)N,87.9% (active)
17,NC(Cc1ccccc1)c1nn[nH]n1 (stereo not drawn),-40.6% (inactive)
18,CC(C)OP(=O)(OCCCO)C(Cl)Cl (stereo not drawn),2.55% (inactive)
19,C[C@]12CC[C@H]3[C@@H](CC[C@H]4N(CCCl)CCC[C@]34C)[C@@H]1CC[C@@H]2O,14.8% (inactive)

row,Structure (SMILES),growth inhibition
1,O=P(O)(O)c1ccccc1,-18.9% (inactive)
2,N#C[CH2][Sn]([c]1ccccc1)([c]1ccccc1)[c]1ccccc1,98% (active)
3,CCC1(CCNC(=O)CCl)C(=O)NC(=O)NC1=O,-38.1% (inactive)
4,O=c1c2ccccc2nc(-c2ccccc2Cl)n1-c1nnc(C(F)(F)F)s1,6.15% (inactive)
5,C/C(=N\N=C(N)N)C(CN(C)C)C(c1ccccc1)c1c(O)c2ccccc2oc1=O (stereo not drawn),13.8% (inactive)
6,C1=CC2C=CC(C=C1)[PH+]2c1ccccc1.[C-]#[O+].[C-]#[O+].[C-]#[O+].[C-]#[O+].[C-]#[O+].[Cr] (stereo not drawn),21.4% (inactive)
7,O=C(O)C(Cl)Cl,-10.1% (inactive)
8,C[n+]1ccc2ccccc2c1-c1c2ccccc2cc[n+]1C,18.9% (inactive)
9,O=[N+]([O-])c1ccc2sc3ccccc3c2c1,44% (inactive)
10,O=P(O)(NCCCl)NCCCl,-5.6% (inactive)
11,CC(=O)O[C@H]1C(=O)[C@@]2(C)[C@H]([C@H](OC(=O)c3ccccc3)[C@@]3(O)C[C@H](O)C(C)=C1C3(C)C)[C@]1(OC(C)=O)CO[C@@H]1C[C@@H]2O,8.35% (inactive)
12,C1CN([PH+](N2CC2)N2CC2)CCO1.C1CN([PH+](N2CC2)N2CC2)CCO1.[Cl][Pt][Cl],-8.85% (inactive)
13,CC(=O)Nc1cc([As](=O)(O)O)ccc1O,-28.2% (inactive)
14,COC(=O)C1=C(O)C(C(=O)OC)C2/C(=[N+](/[O-])O)c3c(cc([N+](=O)[O-])cc3[N+](=O)[O-])C1C2[N+](=O)[O-] (stereo not drawn),66.3% (inactive)
15,c1cc2c(cc1NC1=NCCO1)CCC2,-31.6% (inactive)
16,O=[N+]([O-])c1ccc(P2(=O)Nc3ccccc3N2)cc1,-46.8% (inactive)
17,Oc1cccc(-c2ccccc2)c1,5.35% (inactive)
18,O=[Se](=O)(O)O,-74.7% (inactive)
19,ClCCN(CCCl)c1ncnc2c1ncn2Cc1ccccc1,-12.6% (inactive)
